Test [1] concerns Zika virus NS2B-NS3 protease (linked construct). The test can be described thus: Primary screen NINDS Rhodamine qHTS for Zika virus inhibitors (AID 1347160). Further: potency means the concentration at half of the fitted maximal effect; nearly all actives have a fitted effect of over 55% in size. In short, it runs like this:
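Percent inhibition, normalized to uninhibited and enzyme-free controls, is fitted to a 4-parameter Hill equation. Fluorescence change comes from a 15-min cleavage of 1.5 microM bis-peptide Rhodamine110 substrate by 25 nM linked NS2B-NS3 at room temperature.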
Background: qHTS replaces the single test concentration by a dilution series.

Test [2] can be described thus: HPAF-II Cancer Cell Toxicity qHTS against the NCATS CANVASS Library (AID 1347346). Further: nearly all actives have a fitted effect of over 55% in size. Further: potency means the concentration at half of the fitted maximal effect. In short, it runs like this: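 HPAF-II cells at 1000 cells/well were treated with an 11-point concentration series for 72 hours at 37 degrees C. Viability read by CellTiter-Glo luminescence.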
Test [3] is described as follows: OV-SAHO Cancer Cell Toxicity qHTS against the NCATS CANVASS Library (AID 1347348). Further: series mostly up to about 38 µM; nearly all actives have a fitted effect of over 55% in size. Put shortly:
(§1)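 Per well, 1000 cells; exposure 72 h with compound at 11 final concentrations; readout CellTiter-Glo luminescence.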

Test [4] is described as follows: U-118MG Cancer Cell Toxicity qHTS against the NCATS CANVASS Library (AID 1347351). In short, it runs like this:
as §1

Test [5] is described as follows: COV-362 Cancer Cell Toxicity qHTS against the NCATS CANVASS Library (AID 1347352). Further: series mostly up to about 38 µM. Put shortly: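 Cells at 1000/well were given compound 4 h after plating in an 11-point series. Viability was read by CellTiter-Glo luminescence after 72 h at 37 degrees C.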
Test [6] is described as follows: HEK293 18hr Apoptosis Induction qHTS against the NCATS CANVASS Library (AID 1347357). Put shortly: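 HEK293 cells (500 per well, DMEM with 10% FBS) were treated with natural products, incubated 18 hours at 37 degrees C, then caspase-3/7 activity was read by Caspase-Glo luminescence after 15 min at room temperature.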
Test [7] is described as follows: HPAF-II 12hr Apoptosis Induction qHTS against the NCATS CANVASS Library (AID 1347358). In short, it runs like this: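 HPAF-II cells, 500/well in DMEM + 10% FBS, exposed 12 hours at 37 degrees C to compound (11-point). Caspase-Glo 3/7 added for 15 min at room temperature; luminescence reflects caspase-3/7 activity.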
Test [8] can be described thus: HEK293 24hr Apoptosis Induction qHTS against the NCATS CANVASS Library (AID 1347359). In short, it runs like this:
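HEK293 cells (500/well, DMEM + 10% FBS) were exposed to compounds in an 11-point series for 24 hours at 37 degrees C, then caspase-3/7 activity was read by Caspase-Glo DEVD luciferase luminescence after 15 min.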

Test [9] is described as follows: HPAF-II 18hr Apoptosis Induction qHTS against the NCATS CANVASS Library (AID 1347360). Put shortly: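 HPAF-II cells (500/well, DMEM + 10% FBS) were exposed to compounds for 18 hours at 37 degrees C. Caspase-3/7 activity was then read by Caspase-Glo 3/7 luminescence after 15 min at room temperature.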
Test [10] can be described thus: HEK293 12hr Apoptosis Induction qHTS against the NCATS CANVASS Library (AID 1347361). In short, it runs like this: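 Read-out: Caspase-Glo 3/7 luminescence (DEVD substrate), 15 min RT. Preceded by 12 h compound exposure of HEK293, 500 cells/well, 11-pt qHTS titration; doxorubicin titration as control.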
Test [11] addresses Luciferin 4-monooxygenase (Photinus pyralis) (UniProt P08659). The test can be described thus: Firefly luciferase counterscreen qHTS: Assay Interference Panel against the NCATS CANVASS Library (AID 1347363). Further: potency means the concentration at half of the fitted maximal effect. Put shortly:
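Purified P. pyralis luciferase was added to compounds (11-point series) preincubated 15 min at room temperature with substrate containing 0.013 mM D-luciferin and 0.013 mM ATP; luminescence was read after 5 min.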

Test [12] in a line: MCF7 Cancer Cell Toxicity qHTS against the NCATS CANVASS Library (AID 1347369). Further: series mostly up to about 46 µM. Put shortly:
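MCF7, 500 cells/well; cpds 11-pt qHTS; 72 hr, 37C/5% CO2; CellTiterGlo ATP luminescence.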

Test [13] can be described thus: qHTS for ATAD5 Antagonist screened against the NCATS CANVASS Library (AID 1347370).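 Further: HEK293T cells carrying an ATAD5 luciferase reporter co-treated with 10 µM 5-fluorouridine; series mostly up to about 46 µM; nearly all actives have a fitted effect of over 65% in size.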 Put shortly:
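HEK293T cells with stably integrated ATAD5-luciferase reporter, 2000/well, 5 h attachment; compounds plus 10 µM 5-fluorouridine, 16 h at 37 °C. Luciferase luminescence read, with CellTiter-Fluor viability read first.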

Test [14] is described as follows: J3T Cancer Cell Toxicity qHTS against the NCATS CANVASS Library (AID 1347371).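 Further: J3T is a canine glioma cancer cell line seeded at 500 cells per well; series mostly up to about 46 µM.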 In short, it runs like this:
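J3T dog glioma cells, 500 per well, treated 72 h at 37C with compounds (11-point qHTS); viability from ATP content by CellTiterGlo luminescence; bortezomib titration as control.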

For test [15], the target named is Nuclear receptor subfamily 1 group I member 3 (Homo sapiens) (UniProt Q14994). As to the kind of experiment: qHTS for Constitutive Androstane Receptor (CAR) Antagonist screened against the NCATS CANVASS Library (AID 1347372).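 Further: cells stimulated with 50 nM CITCO agonist so inhibition reflects antagonism; series mostly up to about 46 µM.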 In short, it runs like this:
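HepG2 cells stably carrying hCAR and a CYP2B6-2.2kb luciferase reporter were exposed to compounds plus 50 nM CITCO for 24hr at 37C. CAR activity was read by ONE-Glo luminescence, with viability measured first by CellTiter-Fluor.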

The nature of test [16]: 10-beta competent E. coli microbial cell viability qHTS against the NCATS CANVASS Library (AID 1347376). Further: series mostly up to about 46 µM. In short, it runs like this: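 10-beta competent E. coli (0.2 OD) were exposed overnight at 37C to compounds in an 11-point series. Viability was read as ATP-dependent BacTiter-Glo luminescence after 20 min at room temperature.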
The nature of test [17]: qHTS for Inflammasome Signaling Inhibitors: IL-1-beta AlphaLISA screen against the NCATS CANVASS Library (AID 1347379).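 Further: human THP-1 cells primed with LPS then triggered with ATP.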 Put shortly: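 THP-1 cells pretreated 1 hr with compound (up to 57.5 uM final), then stimulated with LPS (250 ng/mL final) and ATP (1.25 mM final). Secreted IL-1B measured by AlphaLISA after 16 hr; glyburide as positive control.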
The nature of test [18]: Inflammasome Signaling qHTS Counterscreen: IL-1-beta AlphaLISA counterscreen against the NCATS CANVASS Library (AID 1347381).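 Further: cell-free check with purified IL-1β in medium and no THP-1 cells; series mostly up to about 57 µM.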 Put shortly: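 Cell-free interference check: compounds added to medium spiked with 4 pg purified IL-1β. Anti-IL-1β acceptor beads (6 ug/mL) with 0.6 nM biotinylated antibody added for 1 h at RT, then streptavidin donor beads (24 ug/mL) for 30 min in the dark. AlphaLISA read at 680/615 nm.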

Test [19] is described as follows: Cytotoxicity qHTS for assessment of Hepg2 cells membrane integrity screened against the NCATS CANVASS Library (AID 1347387). Put shortly: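 HepG2 cells (2000/well) attached overnight, then exposed 5 hr at 37C to compounds in an 11-point series (0.59 nM - 46 uM final). LDH release from damaged membranes read fluorometrically (CytoTox-ONE; 560/590 nm) after 10 min at room temperature.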

Test [20] in a line: Vero-766 cells viability qHTS against the NCATS CANVASS Library: Counterscreen for Zika virus inhibition assay (AID 1347394). Further: nearly all actives have a fitted effect of over 60% in size. Further: potency means the concentration at half of the fitted maximal effect. In short, it runs like this: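 Uninfected Vero 766 (African green monkey) cells, 1000/well, attached overnight, then exposed 72 h at 37C to compounds (11-point qHTS). Viability read by CellTiter-Glo luminescence; media-only wells served as 100% inhibition.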

This is an account of results in PubChem BioAssay (NCATS).

Records with an inconclusive call do not appear. The source made the active and inactive calls. The call rests on the fitted dose curve; in most records, active means well fitted curve in the direction sought with a large enough effect; inconclusive means small, poorly fitted or top-dose-only effect, or another doubt; inactive means no such curve, though single readings can be large; an effect the other way counts as inactive or inconclusive.

Chain of Luciferin 4-monooxygenase (Photinus pyralis) (P08659 whole entry, looked up): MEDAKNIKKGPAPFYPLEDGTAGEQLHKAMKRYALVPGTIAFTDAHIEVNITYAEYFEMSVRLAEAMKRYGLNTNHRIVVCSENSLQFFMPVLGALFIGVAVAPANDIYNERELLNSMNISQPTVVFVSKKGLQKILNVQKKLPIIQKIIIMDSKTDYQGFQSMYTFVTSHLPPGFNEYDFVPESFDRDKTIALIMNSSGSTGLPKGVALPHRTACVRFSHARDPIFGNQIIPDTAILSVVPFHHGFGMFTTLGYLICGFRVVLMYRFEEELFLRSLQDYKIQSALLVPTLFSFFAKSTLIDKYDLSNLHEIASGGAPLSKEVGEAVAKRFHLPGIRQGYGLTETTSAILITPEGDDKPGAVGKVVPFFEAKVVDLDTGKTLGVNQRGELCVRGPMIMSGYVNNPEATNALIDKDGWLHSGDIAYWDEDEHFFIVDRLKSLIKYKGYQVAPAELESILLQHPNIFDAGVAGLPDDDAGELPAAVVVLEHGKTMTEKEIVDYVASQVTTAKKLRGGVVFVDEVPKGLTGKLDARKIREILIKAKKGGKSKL
Chain of Nuclear receptor subfamily 1 group I member 3 (Homo sapiens) (Q14994 whole entry, looked up): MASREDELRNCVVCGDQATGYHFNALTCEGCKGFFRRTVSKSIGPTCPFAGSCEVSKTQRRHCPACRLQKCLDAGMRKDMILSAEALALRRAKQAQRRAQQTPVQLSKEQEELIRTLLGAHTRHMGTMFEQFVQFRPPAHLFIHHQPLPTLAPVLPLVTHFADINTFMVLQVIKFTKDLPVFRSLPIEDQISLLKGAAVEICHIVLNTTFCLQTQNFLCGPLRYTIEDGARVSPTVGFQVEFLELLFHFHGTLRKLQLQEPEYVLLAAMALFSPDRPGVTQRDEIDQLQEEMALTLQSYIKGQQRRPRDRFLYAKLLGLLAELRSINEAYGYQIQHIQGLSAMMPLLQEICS

For `COc1c(O)cc2oc(-c3ccccc3)cc(=O)c2c1O`, the Potency in [1] is 44 µM (active); in test [11] it was 0.544 µM (active). Also, the Potency result in test [2], in [3], in test [4], in [5], in [6] and in test [7] was “inactive” in each case. The Potency result in [8], in test [9], in test [10], in test [12], in [13] and in test [14] was “inactive” in each case. For the same compound, the Potency entry in [15] and in [17] was “inactive” in each case. For the same compound, the result in [16], in test [18] and in test [19] was inactive.

Consider `CCCCCCCCCCCCCCCC(=O)OC/C=C(\C)CCCC(C)CC(C)C(C)C` (centres undefined), for which the values for the Potency in test [1] and in [2] were 55.3 µM (active) and 0.298 µM (active), respectively. The Potency result in [3], in test [4], in test [5], in [6], in [7] and in test [8] was “inactive” throughout. Further, the Potency entry in test [9], in [10], in test [11], in test [12], in test [13] and in test [14] was “inactive” each time. Further, the Potency result in [15], in test [17] and in test [20] was “inactive” each time. Moreover, the compound was classed as inactive in [16], in test [18] and in test [19].

For `C=C(C)CC[C@H](Cc1c(O)cc(O)c2c1O[C@H](c1ccc(O)cc1O)CC2=O)C(=C)C`, the Potency in test [1] is 19.6 µM (active); in test [20], 23.4 µM (active). Moreover, the Potency entry in test [2], in test [3], in test [4], in test [5], in test [6] and in [7] was “inactive” each time. Further, the Potency entry in test [8], in [9], in test [10], in test [11], in test [12] and in [13] was “inactive” throughout. The Potency result in [14], in test [15] and in test [17] was “inactive” throughout. Besides, the call in test [16], in test [18] and in test [19] was inactive.

`C=C(NC(=O)c1csc(-c2nc3c(cc2O)-c2nc(cs2)C(=O)NC(C(C)O)C(=O)N/C(=C(\C)O)c2nc(cs2)C(=O)NC2c4nc(cs4)C(=O)NC(COC(=O)c4c5c6c(cccc6n4O)COC(=O)[C@@H](OC4C[C@](C)(O)[C@H](N(C)C)[C@H](C)O4)C2OC5)c2nc-3cs2)n1)C(N)=O` (some centres undefined): the Potency in [1] was 4.4 µM (active). The Potency entry in test [2], in test [3], in test [4], in [5], in test [6] and in [7] was “inactive” each time. Also, the Potency result in test [8], in test [9], in test [10], in test [11], in test [12] and in [13] was “inactive” throughout. Moreover, the Potency result in [14], in test [15], in test [17] and in [20] was “inactive” each time. In addition, the compound was called inactive in test [16], in [18] and in [19].
